Screening data: PubChem BioAssay, SRMLSC
An excerpt weighted towards active compounds, which were near 6.3% of everything screened.
Abs 340nm = absorbance at 340 nm. 65,000 tested, under 10 active. AID 708. compound absorbance at 340 nm, fold over control. fold change at 10 µM;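 active = at 10 µM dose, initial 340 nm absorbance at least 2 fold that of control wells; inactive = change under 2 fold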;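 also: initial absorbance extrapolated from kinetic A340 decline of NADH oxidation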
Spn PMK inh = inhibitors of Streptococcus pneumoniae phosphomevalonate kinase; purified PMK, PK/LDH-coupled NADH absorbance 340 nm; inhibition, % at 10 µM; 0.49% of 65,000 active; AID 539;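 active = top-ranked compounds by inhibition in the single 10 µM screen, taking a fixed number of the strongest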;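 also: 0% = full reaction with DMSO carrier and 100% = background rate without enzyme reaction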
NADH enzymes = blocks coupling enzymes of NAD/NADH assays; coupled PK/LDH NADH assays, four targets; IC50, µM (highest dose often 10 µM), for the others: top-dose inhibition; 0.02% of 65,000 active; AID 774;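 active = single-dose screening hits from any of four coupled enzyme assays that gave an IC50 when retested across doses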;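 also: the DPM-DC format reads NADH fluorescence rather than 340 nm absorbance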
DPM-DC inhibit = blocks S. pneumoniae diphosphomevalonate decarboxylase; purified DPM-DC, PK/LDH coupled NADH fluorescence; calls only at 10 µM; 0.49% of 65,000 active;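 active = the 320 compounds with the highest percent inhibition in the single-dose primary screen, excluding strongly autofluorescent ones, cut at about 32% in these data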;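 also: kinetic rate of NADH fluorescence loss reporting ADP formed by the decarboxylase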
Fluor 339 460 = intrinsic fluorescence of library compounds, ex339/em460 – biochemical, MLSMR library, data from DPM-DC assay, artefact control, profiling panel; compound autofluorescence, ex339/em460 nm, NADH buffer; stronger effect = higher value; 1 = no-compound wells, NADH background; fluorescence fold increase at 10 µM; 5.5% of 65,000 active; AID 709;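 active = at 10 µM, mean starting fluorescence two-fold or more over control wells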;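 also: signal is the first read of a kinetic run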
MK inhibit = inhibitors of Streptococcus pneumoniae mevalonate kinase; inhibition, % at 10 µM; 0.48% of 65,000 active; purified MK, PK/LDH-coupled NADH absorbance 340 nm;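 active = ranked among the strongest by inhibition in the single 10 µM screen, a fixed top-ranked set picked for dose follow-up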
Numbers without * were called inactive; i = inactive; nt = no result given; + = active, no number.

SMILES	Abs 340nm	Spn PMK inh	NADH enzymes	DPM-DC inhibit	Fluor 339 460	MK inhibit
CN1CCc2c(n(CC(O)CN3C(=O)c4ccccc4S3(=O)=O)c3ccccc23)C1=O (stereo not given)	1	0	2%	i	1.1	5
Cc1ccc2nc(NC(=O)c3ccc(Cn4cc(Cl)cn4)o3)sc2c1	1.1	0	0%	i	2.2*	1
CCCn1nc(NC(=O)c2ccncc2)c2cc3ccccc3nc21	1.1	9	4%	i	1.2	4
O=C(COC(=O)c1ccccc1Nc1ccccc1)NCc1ccco1	0.99	12	4%	i	1.3	0
O=C(NCC1CCCO1)c1coc2nc3ccccc3nc12 (stereo not given)	1.1	14	16%	+	2.5*	2
Cc1oc2cc(O)ccc2c(=O)c1-c1cnn(-c2ccccc2)c1	1	8	5%	nt	2.5*	7
N#C/C(=C(/O)COC(=O)CCc1ccc(S(=O)(=O)N2CCOCC2)cc1)c1nc2ccccc2[nH]1	1.1	20	34%	i	1.5	75*
COc1cc(OC)c(-c2nn3c(-c4ccncc4)nnc3s2)cc1OC	1.1	6	3%	i	1.1	2
COc1ccc(-c2nc(N)n(C(C)=O)n2)cc1	1.1	9	4%	i	1.1	2
CCOc1ccc(OCC)c(NC(=O)CN2CCN(c3cccc(C)c3C)CC2)c1	1.1	0	21%	i	1.1	62*
COC(=O)c1ccc(C2C(C#N)=C(C)NC3=C2C(=O)CC(C)(C)C3)cc1 (stereo not given)	1	3	4%	nt	4.7*	5
COc1ccc(-c2nnc3ccc(SCC(=O)N4CCN(c5ccccc5)CC4)nn23)cc1	1	8	8%	i	1.2	13
CCOC(=O)C1CCCN(Cc2ccc3c(c2)OCO3)C1 (stereo not given)	1	0	0%	i	1.1	0
COc1cc(C2C(C#N)=C(C)NC3=C2C(=O)CC(C)(C)C3)ccc1OCCO (stereo not given)	1.1	12	5%	i	1.3	4
CCOc1cc(C2Nc3ccccc3C(=O)N2c2ccccc2)ccc1O (stereo not given)	1.1	1	6%	nt	3.6*	11
c1ccc2c(NC3CCCC3)nnc(NC3CCCC3)c2c1	1	14	4%	i	2.1*	0
Cc1nn(C(=O)c2ccc3c(c2)OCO3)c(N)c1-c1ccccc1	1	2	1%	i	1	9
COc1ccc(CCNC(=O)CC2Nc3ccccc3NC2=O)cc1 (stereo not given)	0.99	14	8%	i	2.1*	5
O=c1c2ccccc2nc(-c2ccccc2)n1CCN1CCOCC1	1	11	7%	i	1.1	10
Cc1ccccc1CN1CCN(S(=O)(=O)c2ccc(F)cc2)CC1	1.1	1	28%	+	1.1	30
CCOc1ccc(Cc2nn[nH]n2)cc1	1	8	2%	i	1	5
CC(=O)c1ccc(-c2nc3c4ccccc4ccn3c2C(C)=O)o1	1.2	3	3%	nt	2.2*	3
CCC(=O)N(CCc1ccccc1C)Cc1cc2cc3c(cc2[nH]c1=O)OCO3	1.1	13	11%	nt	3.8*	9
CCCCOC(=O)c1ccc(NC(=O)c2cnc3n(c2=O)CCS3)cc1	1.1	10	5%	i	2*	2
Cc1nc2sc(C#N)c(N)c2c2c1CCCC2	1	1	3%	nt	2.5*	0
SMILES	Abs 340nm	Spn PMK inh	NADH enzymes	DPM-DC inhibit	Fluor 339 460	MK inhibit
COc1ccc(N=c2oc3cc(O)ccc3cc2C(=O)NCC2CCCO2)cc1 (stereo not given)	1	14	18%	i	2.9*	14
Cc1nc2cccc(C(=O)NCc3ccccc3)c2o1	1	9	5%	i	1.2	7
CCN(CC)S(=O)(=O)c1cc(C(=O)NC2CCCCC2)ccc1C	1	0	1%	i	1.1	3
O=C(COC(=O)C1CCCCC1C(=O)N1CCc2ccccc21)NCc1ccco1 (stereo not given)	0.97	9	3%	i	1.1	0
COc1ccc2[nH]c(C(=O)O)c(CCC(=O)O)c2c1	1.1	5	10%	i	2.5*	7
CCC(=O)Nc1nnc(Sc2ccc(N(C)C)cc2)s1	1.1	0	17%	+	0.91	2
O=c1[nH]c(NCc2ccccc2)nc2c1CCCC2	1	6	2%	i	1	13
CSc1ccc(-c2c(C#N)c(N)nc3c2CCCC3)cc1	1.1	10	9%	nt	3.7*	7
CCOc1ccc2[nH]c(=O)c(CN(CCOC)C(=O)N3CCOCC3)cc2c1	1	13	4%	nt	3*	1
COC(=O)c1ccsc1NC(=O)c1ccc2c(c1)OCCO2	1.1	7	6%	nt	2.1*	5
Cc1cc(C)c(C#N)c(SCC(=O)CC(=O)OC(C)C)n1	1	7	13%	i	3*	6
COc1ccc(Cn2c3nc4ccccc4nc3c3c(=O)n(Cc4ccco4)cnc32)cc1	1.1	0	5%	i	1.8	8
COC(=O)Cn1cnc(=O)c(C#N)c1/C=C/N(C)C	1.1	0	0%	i	1.1	0
Cc1cc2oc(=O)cc(COC(=O)c3cccc(N(C)C)c3)c2cc1C	1.1	7	5%	nt	2.1*	3
CC(=O)Nc1ccc(C2NC(=O)c3ccccc3O2)cc1 (stereo not given)	1.1	5	2%	i	1.2	2
CN(C)c1nc(NS(=O)(=O)c2ccc(Cl)cc2)nc(N(C)C)n1	1	0	3%	i	1.1	10
O=C(NCC1CCCO1)C1CCN(C(=O)c2ccc(Br)cc2)CC1 (stereo not given)	1	3	6%	i	1.1	10
CCc1nn2cc(-c3ccccc3)nc2s1	1	5	7%	i	1.1	10
N#Cc1nc(-c2cccc3ccccc23)oc1NCCN1CCOCC1	1.1	15	14%	nt	3.6*	13
Cc1nc2c(C(=O)N3CCCCC3)cnn2c(C)c1Cc1ccccc1F	1	3	5%	i	3.2*	0
c1cncc(C(c2nnnn2C2CCCC2)N2CCCC2)c1 (stereo not given)	1	25*	8%	i	1.1	0
CCOc1ccc(S(=O)(=O)N(C)CCO)cc1-c1nc2c(C(C)(C)C)nn(C)c2c(=O)[nH]1	1	1	1%	i	1.1	3
CCN=C(NCC)SC1CC(=O)N(c2cccc(OCC)c2)C1=O (stereo not given)	0.99	0	1%	i	1.1	4
CC(C)c1ccc2oc(-c3cc(N)ccc3O)nc2c1	1.1	0	0%	i	1.2	0
O=c1c2cc(N3CCOCC3)ccc2[nH]c(=S)n1CC1CCCO1 (stereo not given)	1.1	18	19%	i	4*	13
